The record followed here is ChEMBL document CHEMBL3988442, “University of Dundee, Small-Polar-MMV Screening Library” (2021).

Holding throughout (parameters): scale not given: direction of the effect not stated beside the values
Assay [1] concerns the target Protein translocase subunit SecA (Escherichia coli (strain K12)) (UniProt P10408). Nature of the assay: Assay to Identify E. coli SecA ATPase Inhibitors. The note with it: 30 µM. The assay is classed as functional.
The target of assay [2] is T1, Ubiquitin-activating enzyme e1, putative (Leishmania donovani (strain BPK282A1)) (UniProt E9BSI1).
T1 sequence (whole entry): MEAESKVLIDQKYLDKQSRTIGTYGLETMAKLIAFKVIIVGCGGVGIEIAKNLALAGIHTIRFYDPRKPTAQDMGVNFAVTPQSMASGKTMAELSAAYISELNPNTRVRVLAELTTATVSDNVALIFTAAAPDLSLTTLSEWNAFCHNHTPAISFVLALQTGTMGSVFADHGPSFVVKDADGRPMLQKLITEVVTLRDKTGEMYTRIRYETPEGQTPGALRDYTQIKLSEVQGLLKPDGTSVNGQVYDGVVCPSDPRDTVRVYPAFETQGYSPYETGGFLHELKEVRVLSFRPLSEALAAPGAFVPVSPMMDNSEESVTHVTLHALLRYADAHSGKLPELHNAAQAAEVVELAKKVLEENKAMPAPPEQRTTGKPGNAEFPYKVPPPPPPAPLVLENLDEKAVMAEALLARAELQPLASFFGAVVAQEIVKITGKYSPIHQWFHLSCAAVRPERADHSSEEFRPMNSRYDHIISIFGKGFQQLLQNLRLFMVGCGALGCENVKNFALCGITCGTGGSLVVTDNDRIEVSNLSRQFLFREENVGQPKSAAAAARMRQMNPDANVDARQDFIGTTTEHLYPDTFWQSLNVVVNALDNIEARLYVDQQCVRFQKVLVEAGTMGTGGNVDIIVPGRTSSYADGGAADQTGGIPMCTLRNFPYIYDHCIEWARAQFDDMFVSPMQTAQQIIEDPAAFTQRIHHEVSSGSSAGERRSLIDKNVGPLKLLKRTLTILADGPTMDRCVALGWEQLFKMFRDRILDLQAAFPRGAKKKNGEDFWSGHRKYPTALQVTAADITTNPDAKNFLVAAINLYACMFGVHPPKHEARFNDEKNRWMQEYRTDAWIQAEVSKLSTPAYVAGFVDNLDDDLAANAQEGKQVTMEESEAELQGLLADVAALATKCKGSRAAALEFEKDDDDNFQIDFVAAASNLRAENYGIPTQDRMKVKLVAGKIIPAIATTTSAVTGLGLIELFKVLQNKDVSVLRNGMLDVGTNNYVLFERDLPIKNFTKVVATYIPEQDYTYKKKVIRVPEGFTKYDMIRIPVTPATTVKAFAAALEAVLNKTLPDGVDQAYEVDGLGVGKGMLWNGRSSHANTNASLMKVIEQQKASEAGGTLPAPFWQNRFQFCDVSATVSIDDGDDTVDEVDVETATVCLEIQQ
As to the kind of experiment: Leishmania donovani Ubiquitin Activating Enzyme (LdE1). The format is functional. To be noted: 30 µM.

Assay [3] has as its target AMP-activated protein kinase, AMPK (Homo sapiens) (UniProt P54646+O43741+P54619+Q9UGJ0+Q9Y478+Q13131+Q9UGI9). As to the kind of experiment: AMP-dependent Kinase enzyme assay. An in vitro enzyme assay that detects ADP turnover that is directly proportional to AMPK activity. This uses naive AMPK that is activated during the assay with MK-8722. The format is functional. To be noted: 30 µM.

Assay [4] has as its target Sialic acid-binding Ig-like lectin 9 (Homo sapiens) (UniProt Q9Y336). Nature of the assay: Hs-Siglec9 ALPHAscreen SOP 20170721. The note with it: 10 µM. (In Alpha technology, singlet oxygen from a donor bead excites a nearby acceptor bead.)
The next assay relates to Trypanosoma cruzi. Nature of the assay: Trypanosoma cruzi phosphomannomutase and mannose-1-phosphate guanylyltransferase assay. The format is functional. The note with it: 10 µM.
Assay [5] deals with T2, Arginase-2, mitochondrial (Homo sapiens) (UniProt P78540).
T2 sequence (whole entry): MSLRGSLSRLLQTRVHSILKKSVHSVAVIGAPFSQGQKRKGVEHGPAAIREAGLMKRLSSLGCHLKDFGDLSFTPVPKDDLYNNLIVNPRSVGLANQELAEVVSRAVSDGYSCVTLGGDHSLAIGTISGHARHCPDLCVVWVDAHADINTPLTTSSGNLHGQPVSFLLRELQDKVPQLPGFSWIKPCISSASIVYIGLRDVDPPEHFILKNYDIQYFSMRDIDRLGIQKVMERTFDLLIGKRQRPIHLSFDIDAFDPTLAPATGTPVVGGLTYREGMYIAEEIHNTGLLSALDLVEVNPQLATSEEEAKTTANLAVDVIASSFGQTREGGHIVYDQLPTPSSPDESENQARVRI
Nature of the assay: in vitro enzyme assay to detect the production of urea directly proportional to the activity of Arginase II. Further: in the data most compounds retested in dose-response had high values. The format is functional. The note with it: 33.3 µM.

Assay [6] concerns the target T3, Proteasome subunit beta (Trypanosoma cruzi) (UniProt O96673).
T3 sequence (whole entry): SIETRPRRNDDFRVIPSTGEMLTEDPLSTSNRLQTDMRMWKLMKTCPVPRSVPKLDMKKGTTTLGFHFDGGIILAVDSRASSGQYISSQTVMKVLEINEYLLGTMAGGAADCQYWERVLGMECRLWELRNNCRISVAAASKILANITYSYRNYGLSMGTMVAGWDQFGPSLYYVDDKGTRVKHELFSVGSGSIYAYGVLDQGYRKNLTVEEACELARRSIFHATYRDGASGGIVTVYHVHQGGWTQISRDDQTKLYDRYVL
As to the kind of experiment: Trypanosoma cruzi proteasome chymotrypsin-like activity (TcProtChymo) assay. Further: in the data most compounds retested in dose-response had high values. The assay is classed as functional. To be noted: 9.37 µM.

A further assay is filed under the species Homo sapiens. Nature of the assay: To identify inhibition of the IFN signalling (Jak-Stat) pathway via expression of an eGFP reporter gene under the control of an IFN-stimulated response element (ISRE) containing MxA promoter. The format is functional. To be noted: 30 µM. In general terms: In a reporter assay the amount or activity of a reporter protein is the signal.

For assay [7], the target named is T4, Tyrosyl-tRNA synthetase, putative (Trypanosoma cruzi (strain CL Brener)) (UniProt Q4DSP6).
T4 sequence (whole entry): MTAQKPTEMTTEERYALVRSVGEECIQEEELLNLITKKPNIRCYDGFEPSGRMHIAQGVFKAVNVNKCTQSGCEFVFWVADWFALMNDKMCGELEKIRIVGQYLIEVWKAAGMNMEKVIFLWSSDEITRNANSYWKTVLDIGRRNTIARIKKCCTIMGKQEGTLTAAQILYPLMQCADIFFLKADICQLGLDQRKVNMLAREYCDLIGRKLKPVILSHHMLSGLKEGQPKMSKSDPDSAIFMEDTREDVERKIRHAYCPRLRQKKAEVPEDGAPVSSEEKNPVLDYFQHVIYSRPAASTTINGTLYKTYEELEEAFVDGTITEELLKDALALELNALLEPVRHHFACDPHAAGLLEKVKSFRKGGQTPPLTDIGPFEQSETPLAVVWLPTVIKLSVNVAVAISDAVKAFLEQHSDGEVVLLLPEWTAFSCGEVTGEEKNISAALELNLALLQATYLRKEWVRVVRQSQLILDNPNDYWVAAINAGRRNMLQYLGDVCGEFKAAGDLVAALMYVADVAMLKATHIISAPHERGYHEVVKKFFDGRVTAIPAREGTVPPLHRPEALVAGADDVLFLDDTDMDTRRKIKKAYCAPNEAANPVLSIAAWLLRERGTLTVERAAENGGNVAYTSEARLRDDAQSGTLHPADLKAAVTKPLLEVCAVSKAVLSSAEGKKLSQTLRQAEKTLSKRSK
As to the kind of experiment: Trypanosoma cruzi tyrosyl tRNA synthetase (TcYRS) _High Tyrosine SOP. Further: in the data most compounds retested in dose-response had high values. The assay is classed as functional. The note with it: 30 µM.

The target of assay [8] is T4, Tyrosyl-tRNA synthetase, putative (Trypanosoma cruzi (strain CL Brener)). As to the kind of experiment: Trypanosoma cruzi tyrosyl tRNA synthetase (TcYRS) SOP. The format is functional. To be noted: 30 µM.
Assay [9] has as its target Chromo domain-containing protein 1 (Saccharomyces cerevisiae (strain ATCC 204508 / S288c) (Baker's yeast)) (UniProt P32657). As to the kind of experiment: ScCHD-1 Enzyme Inhibition Assay. Further: in the data most compounds retested in dose-response had high values. The note with it: 30 µM. The assay is classed as functional.

For some of these results: Measured potencies and affinities stand elsewhere.

Chain of Sialic acid-binding Ig-like lectin 9 (Homo sapiens) (Q9Y336 whole entry): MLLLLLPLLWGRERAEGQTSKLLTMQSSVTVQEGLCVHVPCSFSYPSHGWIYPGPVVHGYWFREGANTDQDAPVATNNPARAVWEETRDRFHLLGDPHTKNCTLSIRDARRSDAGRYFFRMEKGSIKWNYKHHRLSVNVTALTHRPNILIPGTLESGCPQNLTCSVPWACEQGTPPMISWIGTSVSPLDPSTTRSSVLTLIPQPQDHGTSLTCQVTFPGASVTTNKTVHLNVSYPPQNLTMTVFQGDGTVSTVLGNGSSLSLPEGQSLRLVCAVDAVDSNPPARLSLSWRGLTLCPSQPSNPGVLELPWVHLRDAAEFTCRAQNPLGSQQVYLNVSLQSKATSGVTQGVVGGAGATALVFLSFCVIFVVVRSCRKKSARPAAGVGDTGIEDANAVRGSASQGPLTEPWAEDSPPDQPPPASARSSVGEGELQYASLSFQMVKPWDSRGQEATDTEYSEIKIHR
Chain of Chromo domain-containing protein 1 (Saccharomyces cerevisiae (strain ATCC 204508 / S288c) (Baker's yeast)) (P32657 whole entry, the tested form may be a part): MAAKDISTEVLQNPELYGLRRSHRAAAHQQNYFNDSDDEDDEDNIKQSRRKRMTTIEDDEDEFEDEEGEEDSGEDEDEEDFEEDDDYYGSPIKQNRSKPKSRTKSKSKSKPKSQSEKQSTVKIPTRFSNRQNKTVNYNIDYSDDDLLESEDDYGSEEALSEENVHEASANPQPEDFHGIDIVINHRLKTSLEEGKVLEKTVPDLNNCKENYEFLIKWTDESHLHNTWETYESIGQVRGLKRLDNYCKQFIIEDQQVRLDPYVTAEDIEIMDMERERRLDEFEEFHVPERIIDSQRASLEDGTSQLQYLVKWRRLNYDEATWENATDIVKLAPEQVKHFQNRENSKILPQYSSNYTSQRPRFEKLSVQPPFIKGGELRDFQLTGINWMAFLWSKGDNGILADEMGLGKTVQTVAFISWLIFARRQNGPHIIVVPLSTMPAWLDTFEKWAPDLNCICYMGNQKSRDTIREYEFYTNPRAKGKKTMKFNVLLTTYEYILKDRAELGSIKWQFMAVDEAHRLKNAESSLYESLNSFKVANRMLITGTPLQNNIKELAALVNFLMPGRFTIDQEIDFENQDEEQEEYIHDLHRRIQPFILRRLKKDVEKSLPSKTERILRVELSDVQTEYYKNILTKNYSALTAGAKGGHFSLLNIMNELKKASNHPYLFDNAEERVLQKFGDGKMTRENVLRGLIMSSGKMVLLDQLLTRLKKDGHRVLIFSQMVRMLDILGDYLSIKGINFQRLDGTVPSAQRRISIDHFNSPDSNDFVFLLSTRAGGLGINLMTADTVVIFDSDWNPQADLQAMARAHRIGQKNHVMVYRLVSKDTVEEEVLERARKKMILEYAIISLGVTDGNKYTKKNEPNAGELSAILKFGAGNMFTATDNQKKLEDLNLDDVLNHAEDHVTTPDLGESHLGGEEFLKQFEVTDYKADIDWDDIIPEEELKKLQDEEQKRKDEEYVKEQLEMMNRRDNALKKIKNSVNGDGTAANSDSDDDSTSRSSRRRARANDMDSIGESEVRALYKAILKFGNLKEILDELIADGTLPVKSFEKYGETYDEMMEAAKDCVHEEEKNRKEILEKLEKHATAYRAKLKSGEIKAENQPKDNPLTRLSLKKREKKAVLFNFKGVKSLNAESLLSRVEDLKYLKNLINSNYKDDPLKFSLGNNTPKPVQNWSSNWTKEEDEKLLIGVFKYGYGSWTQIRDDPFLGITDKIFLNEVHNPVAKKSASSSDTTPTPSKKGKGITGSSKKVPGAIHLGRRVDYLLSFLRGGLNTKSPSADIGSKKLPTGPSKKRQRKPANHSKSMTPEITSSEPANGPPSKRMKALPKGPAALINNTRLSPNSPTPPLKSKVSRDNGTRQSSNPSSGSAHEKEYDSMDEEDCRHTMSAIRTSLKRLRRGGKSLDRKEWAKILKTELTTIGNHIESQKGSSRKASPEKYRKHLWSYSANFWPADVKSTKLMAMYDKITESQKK
Chain of Protein translocase subunit SecA (Escherichia coli (strain K12)) (P10408 whole entry): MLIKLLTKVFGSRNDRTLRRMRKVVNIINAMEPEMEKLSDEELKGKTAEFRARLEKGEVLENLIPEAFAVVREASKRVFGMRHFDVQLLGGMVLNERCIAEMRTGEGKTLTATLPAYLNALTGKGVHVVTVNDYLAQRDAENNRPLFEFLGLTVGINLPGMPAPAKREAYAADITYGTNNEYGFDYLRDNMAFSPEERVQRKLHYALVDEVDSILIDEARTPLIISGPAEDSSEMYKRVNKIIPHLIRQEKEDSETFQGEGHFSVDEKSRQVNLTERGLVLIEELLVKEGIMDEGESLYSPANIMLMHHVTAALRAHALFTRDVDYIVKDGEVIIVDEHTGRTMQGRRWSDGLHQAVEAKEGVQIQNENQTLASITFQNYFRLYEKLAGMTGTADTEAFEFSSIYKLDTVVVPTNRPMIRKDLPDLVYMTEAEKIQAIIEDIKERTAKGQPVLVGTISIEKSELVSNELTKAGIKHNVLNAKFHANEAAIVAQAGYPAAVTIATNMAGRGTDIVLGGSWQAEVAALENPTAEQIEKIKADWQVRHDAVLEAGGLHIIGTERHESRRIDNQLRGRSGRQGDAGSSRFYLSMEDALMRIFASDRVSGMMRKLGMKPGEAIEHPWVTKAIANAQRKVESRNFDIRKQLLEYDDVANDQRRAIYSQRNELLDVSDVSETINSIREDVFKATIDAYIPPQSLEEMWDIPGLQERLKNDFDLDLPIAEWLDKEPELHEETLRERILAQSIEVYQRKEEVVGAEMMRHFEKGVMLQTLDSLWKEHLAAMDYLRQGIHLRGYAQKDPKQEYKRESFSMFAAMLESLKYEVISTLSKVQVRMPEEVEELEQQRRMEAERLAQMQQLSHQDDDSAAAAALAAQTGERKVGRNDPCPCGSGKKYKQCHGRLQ

For `CCN(C)c1ccc(C(=O)N(CCOC)Cc2ccccn2)cc1`, the Percent Effect in [1] was -4.29%; in [2] it was 21.3%; in assay [3] it was -3.55%; in [4] it was 21.4%; with Trypanosoma cruzi, 7.89%; in assay [5] it was 38.5%. Also, the Percent Effect in assay [6] was 15.2%; in the assay listed under Homo sapiens, 20.7%; in assay [7], 6.01%; in assay [8], 21%; in [9], -5.22%.

`CCOCC(O)CN1CCN(C(=O)c2cc(F)ccc2C)CC1` (stereo unspecified): the Percent Effect in assay [1] is -1.68%; in [2] it was 0%; in assay [3] it was -2.69%; in assay [4] it was -1.76%; in the assay with Trypanosoma cruzi, 0.187%; in assay [5], 0%. The Percent Effect in assay [6] was -3.72%; in the assay listed under Homo sapiens, -13.3%; in assay [7] it was 0.971%; in [8] it was 2.44%; in assay [9] it was 2.5%.

Take `Cc1nc(O)cc(C2CCN(Cc3cccc(F)c3F)C2)n1` (stereo unspecified): the Percent Effect in [1] was -5.61%; in assay [2], 20.3%; in [3], -0.666%; in assay [4], -0.896%; in the assay with Trypanosoma cruzi it was 1.19%; in assay [5], -3.94%. Moreover, the Percent Effect is 9.83% in assay [6]; 2.45% in the assay filed under Homo sapiens; 2.15% in assay [7]; 16.9% in assay [8]; -14.2% in assay [9].

Take `Cc1cc(CC(=O)N(CC2CN(C)CCO2)c2nccs2)no1` (stereo unspecified): the Percent Effect is 1.69% in [1]; 0% in assay [2]; -0.764% in [3]; 6.8% in [4]; 6.41% in the assay on Trypanosoma cruzi; 2.03% in assay [5]. For the same molecule, the Percent Effect was 1.08% in assay [6]; -15.8% in the assay listed under Homo sapiens; 0% in [7]; 6.1% in assay [8]; -3.54% in [9].

As to `CCSCCNC(=O)C(c1cccc(C)c1)N(C)C` (stereo unspecified), the Percent Effect in assay [1] amounted to 0.71%; in assay [2], 16.2%; in [3], 4.54%; in [4] it was 18.5%; with Trypanosoma cruzi it was 4.83%; in [5] it was 1.43%. Besides, the Percent Effect was 12.1% in assay [6]; 20.1% in the assay listed under Homo sapiens; 6.88% in assay [7]; 17.1% in [8]; -11.3% in assay [9].

For `O=C(CCCc1cn[nH]c1)N1C[C@@H](CN2CCOCC2)[C@@H](CO)C1`, the Percent Effect in assay [1] is -5.38%; in assay [2], -5.48%; in assay [3] it was 0.507%; in [4], -3.16%; in the assay on Trypanosoma cruzi it was -2.74%; in assay [5], -2.27%. Moreover, the Percent Effect in assay [6] was 4.08%; in the assay listed under Homo sapiens, 5.26%; in assay [7], 0%; in assay [8] it was -5%; in [9] it was -2.89%.

Consider `CCOCC(O)CN1CCN(C(=O)c2ccc(OC)cc2F)CC1` (stereo unspecified), for which the Percent Effect is -4.94% in assay [1]; 18.2% in [2]; -0.292% in [3]; 4.59% in [4]; 1.87% with Trypanosoma cruzi; 2.85% in [5]. For the same molecule, the Percent Effect in assay [6] is 0.676%; in the assay filed under Homo sapiens, 13.6%; in assay [7] it was 7.77%; in assay [8], 14.6%; in assay [9], -9.36%.

For the molecule `COC(=O)c1cccc(OCCn2nc(-c3cccs3)oc2=O)c1`, the Percent Effect in [1] was -3.91%; in assay [2], -5.41%; in [3] it was -4.63%; in [4], 7.61%; in the assay on Trypanosoma cruzi it was -4.36%; in [5], -3.14%. In addition, the Percent Effect in [6] was 1.44%; in the assay listed under Homo sapiens, 22.8%; in [7], -16.8%; in assay [8], -6.1%; in assay [9], 3.23%.

As to `Cc1cnn(CC2CCCN2c2nn3cc(C)nc3s2)c1` (stereo unspecified), the Percent Effect in assay [1] is -7.38%; in [2], 11.4%; in assay [3], -3.44%; in assay [4], 2.81%; in the assay with Trypanosoma cruzi it was -0.103%; in assay [5] it was -1.07%. Moreover, the Percent Effect was 7.03% in assay [6]; 8.17% in the assay listed under Homo sapiens; -2.08% in assay [7]; 15.2% in [8]; -26% in assay [9].

As to `COCCN1C(=O)C[C@H]2[C@H]1CCN2Cc1ccc(OC)cc1`, the Percent Effect was -2.83% in assay [1]; 5.33% in [2]; 11% in [3]; -2.04% in assay [4]; -9.45% in the assay with Trypanosoma cruzi; 7.69% in assay [5]. Moreover, the Percent Effect in assay [6] was 13.5%; in the assay filed under Homo sapiens it was 17.5%; in [7], 3.19%; in [8], 6.41%; in [9], -5.69%.

For `CN(Cc1ccncc1)C(=O)Nc1cnn(CC2CCCO2)c1` (stereo unspecified), the Percent Effect in assay [1] was 0.7%; in assay [2] it was 5.41%; in [3] it was -6.68%; in [4], -2.66%; in the assay with Trypanosoma cruzi, -3.67%; in assay [5], 0.952%. Also, the Percent Effect in assay [6] is 20%; in the assay filed under Homo sapiens, 17.6%; in assay [7] it was -1.59%; in assay [8] it was 2.44%; in assay [9], -5.74%.
